ELG1 genotox: qHTS screen for small molecules that induce genotoxicity in human embryonic kidney (HEK293T) cells expressing luciferase-tagged ELG1; HEK293T ELG1-luciferase reporter, luminescence, 16 h; Potency, µM (top dose mostly 46 µM), usual class: activators; hit rate 1.3% among 330,000; AID 504466, 2011; also: nearly all actives have a fitted effect of over 60% in size
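HEK293T cells expressing luciferase-tagged ELG1 were exposed to compound or DMSO vehicle for 16 hr at 37 °C and 5% CO2. Luciferase activity was then measured with ONE-Glo after 30 min at room temperature.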
FLuc counter: qHTS profiling assay for firefly luciferase inhibitor/activator using purifed enzyme and Km concentrations of substrates (counterscreen for miR-21 project); purified FLuc, Km substrates, luminescence inhibition; Luciferin 4-monooxygenase (Photinus pyralis), P08659; hit rate 6.9% among 360,000; Potency, µM (top dose mostly 57.5 µM), most hits filed as inhibitors; also: nearly all actives have a fitted effect of over 55% in size
Target sequence (P08659 whole entry, looked up): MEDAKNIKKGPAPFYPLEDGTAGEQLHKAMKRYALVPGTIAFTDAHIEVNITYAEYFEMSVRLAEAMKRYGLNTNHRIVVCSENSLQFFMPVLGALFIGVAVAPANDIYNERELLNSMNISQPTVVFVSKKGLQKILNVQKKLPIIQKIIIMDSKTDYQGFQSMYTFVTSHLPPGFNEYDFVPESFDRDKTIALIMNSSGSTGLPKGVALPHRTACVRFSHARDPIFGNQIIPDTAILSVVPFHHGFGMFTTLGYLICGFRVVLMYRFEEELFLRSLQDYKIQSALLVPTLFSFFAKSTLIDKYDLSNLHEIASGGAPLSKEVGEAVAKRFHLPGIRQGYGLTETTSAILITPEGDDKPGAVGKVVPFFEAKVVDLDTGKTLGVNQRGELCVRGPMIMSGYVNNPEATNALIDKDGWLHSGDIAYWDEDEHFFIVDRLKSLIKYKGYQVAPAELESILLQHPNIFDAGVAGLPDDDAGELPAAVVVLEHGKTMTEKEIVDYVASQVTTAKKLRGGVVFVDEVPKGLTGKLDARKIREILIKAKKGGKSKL
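Purified P. pyralis luciferase, 10 nM final, with Km-level 10 uM D-luciferin and 10 uM ATP in 50 mM Tris acetate pH 7.5, 10 mM Mg acetate, 0.01% Tween-20, 0.05% BSA; 6-point qHTS titration about 60 µM downward; luminescence read.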
SMN2 splice enh: qHTS Assay for Enhancers of SMN2 Splice Variant Expression; HEK293 SMN2-luciferase splicing reporter, luminescence, 30-36 h; Potency, µM (top dose mostly 46.1 µM), actives largely listed as activators; hit rate 2.8% among 210,000; also: nearly all actives have a fitted effect of over 55% in size
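HEK293 cells carry an SMN2 […]–luciferase reporter in which exon 7 inclusion puts luciferase in frame. Cells were plated 10-12 h before compound addition, then incubated 30-36 h at 37C. ONE-Glo luminescence was read; sodium butyrate at 4.5 mM final served as control.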
ELG1 repair inh: qHTS screen for small molecules that inhibit ELG1-dependent DNA repair in human embryonic kidney (HEK293T) cells expressing luciferase-tagged ELG1 | HEK293T ELG1-luciferase reporter, luminescence, 16 h; DNA damage induced by 5-fluorouridine | Potency, µM (series often up to 46.1 µM), actives largely listed as inhibitors | hit rate 2.3% among 330,000; also: nearly all actives have a fitted effect of over 55% in size
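Step one: seed 2,000 cells per well. Step two: pin-transfer compound or DMSO alongside 5-fluorouridine. Step three: incubate 16 hr, 37 °C, 5% CO2. Step four: add ONE-Glo, wait 30 min, read luminescence.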
NPC1 promoter act: qHTS Assay for NPC1 Promoter Activators | hit rate 2.4% among 320,000 | Potency, µM (top dose mostly 9.22 µM), hits mostly activators | Huh7 NPC1 promoter luciferase reporter, 24 h | AID 485313, 2010; also: nearly all actives have a fitted effect of over 60% in size
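In 1536-well qHTS, Huh7 cells harboring an NPC1 promoter–luciferase construct received compound for 24 h; activation was quantified by luminescence following luciferase reagent addition.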
Rab9 prom act: qHTS Assay for Rab9 Promoter Activators; Huh7 Rab9 promoter-luciferase reporter, luminescence, 24 h; Potency, µM (highest dose often 9.22 µM), actives largely listed as activators; hit rate 2.8% among 320,000; AID 485297, 2010; also: nearly all actives have a fitted effect of over 60% in size
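Luminescence from Amplite-detected luciferase (10 minutes, ambient) reports Rab9 promoter activation. Before that, stable Rab9-luciferase Huh7 cells (1500/well, reduced-serum OP-MEM I plus 10% FBS) were exposed to compound for 24 hours at 37C.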
Numbers stand for hits; – = inactive; ? = inconclusive; · = no result given; [ ] = remark or other dose. Only some compounds are listed: those with a hit (about 9.3% of all), similar ones and a draw of the others. Calls follow the shape of the dose curve; as a rule, active = well fitted curve in the direction sought with a large enough effect; inconclusive = small, poorly fitted or top-dose-only effect, or another doubt; inactive = no such curve, though single readings can be large; an effect the other way counts as inactive or inconclusive.

SMILES	ELG1 genotox	FLuc counter	SMN2 splice enh	ELG1 repair inh	NPC1 promoter act	Rab9 prom act
Cc1ccc(C)c(CN2C(=O)C(O)(c3c(C)[nH]c4ccccc34)c3ccccc32)c1 (stereo unspecified)	·	–	–	·	·	·
O=C(Nc1ccc(Cl)cc1)OCc1cc(-c2ccccc2Cl)on1	–	–	–	–	–	–
Cc1nnc(SCc2ccc3c(c2)OCO3)s1	20.6µM	?	–	?	–	?
COc1cccc(C(=O)Nc2nc(-c3ccc(S(=O)(=O)N4CCOCC4)cc3)cs2)c1	–	–	–	?	–	–
COc1ccc(CN(C(=O)c2ccccc2Br)C2CCS(=O)(=O)C2)cc1 (stereo unspecified)	–	–	·	–	–	–
COc1ccc(C(=O)N2CCN(C(=O)C3COc4ccccc4O3)CC2)cc1OC (stereo unspecified)	–	–	·	–	–	–
COc1cc(NC(=O)NC2Cc3ccccc3C2)cc(OC)c1	–	17µM	·	?	–	–
CC1(C)C([N+](=O)[O-])C(c2ccccc2O)NC(c2ccccc2O)C1[N+](=O)[O-] (stereo unspecified)	–	–	·	–	–	–
Cc1ccc(-c2csc(=Nc3ccccc3)n2CCCO)cc1	·	–	–	·	·	·
C=CCn1c(SCC(=O)Nc2c(C)n(C)n(-c3ccccc3)c2=O)nc2scc(-c3ccccc3)c2c1=O	–	–	–	23µM	–	–
Clc1ccc(C2CSc3c4ncnc-4ncn32)cc1 (stereo unspecified)	–	–	·	–	–	–
O=C(Nc1ccc2c(c1)OCCO2)NC1CCCCC1	1.6µM	3.8µM	10µM	?	0.63µM	0.56µM
CCOC(=O)N1CCN(S(=O)(=O)c2ccc(C(=O)Nc3nnc(CC)o3)cc2)CC1	–	–	3.55µM	–	–	–
COc1cc([N+](=O)[O-])ccc1NC(=O)Nc1ccc2c(c1)OCCO2	–	6.7µM	–	–	–	?
Cn1nnc(NC(=O)c2cccc(F)c2)n1	–	–	–	–	–	–
Cc1nn(C)cc1C(=O)Nc1ccc2c(c1)OCCO2	?	12µM	·	?	4.5µM	3.2µM
CC(C)(C)c1ccc(-c2conc2N)cc1	–	2.7µM	18µM	?	?	2.5µM
N/C(=N\OC(=O)c1ccc(Br)cc1)c1ccccc1	?	0.21µM	?	?	3.2µM	2.8µM
CCCn1c(C)cc(C(=O)COC(=O)c2ccc[nH]c2=O)c1C	?	2.69µM	·	?	?	1.26µM
CCNC(=O)COC(=O)c1cc(-c2ccc(OC)cc2)nc2ccccc12	–	5.36µM	–	–	–	–
CCCCCn1nc(C(=O)N2CCc3ccccc32)c2ccccc2c1=O	–	–	·	11.2µM	–	–
CCOC(=O)CSc1ccc(-c2nc3cc(C)c(C)cc3[nH]2)cn1	?	1.07µM	–	?	?	?
Cc1cccc(-c2nc(C#N)c(N3CCC(C)CC3)o2)c1	–	–	·	–	–	–
Cc1c(C(=O)NC(Cc2ccccc2)c2nc3ccccc3[nH]2)cccc1[N+](=O)[O-] (stereo unspecified)	–	–	–	–	–	–
CCOc1ccc(CN2CCC(n3nccc3NC(=O)CCCc3ccccc3)CC2)cc1	–	–	·	?	–	–
SMILES	ELG1 genotox	FLuc counter	SMN2 splice enh	ELG1 repair inh	NPC1 promoter act	Rab9 prom act
COc1ccc(-c2cc(C(=O)Nc3ccc(C)cc3)no2)cc1	·	–	–	·	·	·
CCOC(=O)c1[nH]c2ccc(OC)cc2c1NC(=S)N1CCN(c2cccc(C)c2C)CC1	–	–	–	13µM	–	–
CCOc1ccc2nc(/N=C/c3nc(-c4ccc(Br)cc4)oc3O)sc2c1	–	–	–	?	–	–
Brc1cccc(Nc2nc(-c3cccnc3)cs2)c1	?	9.5µM	·	?	?	–
C/C(=N\NC(=O)c1ccc(CSc2nncn2C)cc1)c1ccc(Cl)cc1	–	–	–	–	–	–
COc1ccc(NC(=O)c2cncc(Br)c2)c(S(=O)(=O)N2CCOCC2)c1	–	–	–	11µM	–	–
CC(C)C(=O)N1CCN(c2nc(-c3ccc(Cl)cc3)cs2)CC1	–	–	·	–	–	–
CC(=O)c1ccc(COC(=O)c2cc3ccccc3oc2=O)cc1	–	17µM	·	?	–	–
O=C(/C=C/c1ccc2c(c1)OCO2)NCC1CCCO1 (stereo unspecified)	–	?	?	?	–	?
Nc1nnnn1/N=C/c1ccc(Br)cc1	?	–	·	–	–	–
Cc1nn(C)cc1S(=O)(=O)Nc1ccc2c(c1)OCCO2	?	?	–	?	–	–
O=C(Oc1cccc(F)c1)c1ccc2c(=O)n3c(nc2c1)CCC3	–	15µM	·	–	–	–
Cc1ccc(CNC(=O)c2ccc[nH]2)cc1	–	–	–	–	–	–
Cc1nc2ccc(NC(=S)NC3CCCCC3)cc2nc1C	–	16.9µM	–	?	?	3.55µM
Cc1ccc(S(=O)(=O)NCc2ccccc2)cc1C(=O)NCCc1ccc(S(N)(=O)=O)cc1	–	–	·	–	–	–
CCOC(=O)Nc1nc2ccccc2s1	3.7µM	6.7µM	?	?	3.2µM	3.5µM
O=C(CSc1nnc(-c2cccs2)n1Cc1ccco1)Nc1ccc2c(c1)OCO2	–	–	–	15µM	–	–
S=c1nc(-c2ccc(Cl)cc2)[nH][nH]1	–	–	·	–	–	–
COc1cccc(C(=O)NCC(=O)NCc2cc(=O)n(C)c(=O)n2C)c1	–	–	·	–	–	–
Cc1ccc(NC(=O)/C(C#N)=C/c2cc(C)n(-c3ccc(F)cc3)c2C)cc1C	·	–	–	·	·	·
Cc1ccc2c(c1)sc1nc(=O)n(-c3ccc(Cl)cc3)c(=O)n12	–	–	–	–	–	–
COc1ccc(C(=O)/C=C/c2ccccc2)c(O)c1	–	6µM	–	?	?	?
CC1=NN(C(N)=S)C(=O)C1N=Nc1ccc(O)cc1 (stereo unspecified)	–	27µM	·	–	–	–
O=C(Nc1ccc2c(c1)OCCO2)C1CCC1	–	–[2.3 µM]	–	?	–	–
NC(=O)c1ccc(N=Nc2c(O)c3ccccc3[nH]c2=O)cc1	–	?	·	–	–	–
Cc1c(CC(=O)NCCC(=O)O)c(=O)oc2cc3occ(-c4ccccc4)c3cc12	–	15µM	·	–	–	–
CC(C)(C)NC(=O)CCCSc1nc2ccccc2s1	?	15µM	?	?	?	1.8µM
CCOC(=O)c1csc(N)n1	?	0.849µM	·	?	?	2.82µM

Bioassay records as filed in PubChem BioAssay.
